Results: PubChem BioAssay AID1159580 (chemical genetic matrix, 2015)
Out of some 5,500 compounds screened, about 2,000 (36%) were called active. Another 18% or so got no clear call; they are omitted. No stated cut-off is given here; in the data, active means normalized growth mostly below about 0.91 (no sharp cut-off); inconclusive means no clear call, values can overlap the other calls; inactive means mostly above about 0.92. The list shows a part of the results.

Test: chemical genetic growth profiling, strain panel (AID 1159580);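 further: tested at 20 µM; growth read once vehicle control cultures reached saturation at 30 °C; 1 = growth at the plate median or of vehicle wells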
Settings: growth OD

Measured: normalized growth

C1CCN2C[C@@H]3C[C@H](CN4CCCC[C@@H]34)[C@H]2C1
inactive: S. cerevisiae deletion strains, locus YJR066W, strain TOR1, stronger effect = lower value 0.988 | S. cerevisiae deletion strains, locus YJR075W, strain HOC1, stronger effect = lower value 1.01 | S. cerevisiae deletion strains, locus YKL009W, strain mrt4, stronger effect = lower value 0.994 | S. cerevisiae deletion strains, locus YKL068W, stronger effect = lower value 0.999 | S. cerevisiae deletion strains, locus YKL085W, strain MDH1 (second series), stronger effect = lower value 1.02 | S. cerevisiae deletion strains, locus YKL085W, strain MDH1, stronger effect = lower value 1.02 | S. cerevisiae deletion strains, locus YKL160W, strain elf1, stronger effect = lower value 0.987 | S. cerevisiae deletion strains, locus YKL190W, strain CNB1, stronger effect = lower value 1.02 | S. cerevisiae deletion strains, locus YKR001C, strain vps1, stronger effect = lower value 0.996 | S. cerevisiae deletion strains, locus YKR026C, strain gcn3, stronger effect = lower value 1.01 | S. cerevisiae deletion strains, locus YKR091W, strain srl3, stronger effect = lower value 1 | S. cerevisiae deletion strains, locus YLL001W, strain dnm1, stronger effect = lower value 0.999 | S. cerevisiae deletion strains, locus YLL026W, stronger effect = lower value 1.01 | S. cerevisiae deletion strains, locus YLL041C, strain sdh2, stronger effect = lower value 0.999 | S. cerevisiae deletion strains, locus YLR027C, strain aat2, stronger effect = lower value 0.992 | S. cerevisiae deletion strains, locus YLR039C, strain RIC1, stronger effect = lower value 1.06 | S. cerevisiae deletion strains, locus YLR058C, strain SHM2, stronger effect = lower value 1.01 | S. cerevisiae deletion strains, locus YLR102C, strain apc9, stronger effect = lower value 0.993 | S. cerevisiae deletion strains, locus YLR113W, strain HOG1, stronger effect = lower value 1.01 | S. cerevisiae deletion strains, locus YLR221C, strain rsa3, stronger effect = lower value 1.03 | S. cerevisiae deletion strains, locus YLR258W, strain gsy2, stronger effect = lower value 1.01 | S. cerevisiae deletion strains, locus YLR262C, strain YPT6 (second series), stronger effect = lower value 1.04 | S. cerevisiae deletion strains, locus YLR262C, strain YPT6, stronger effect = lower value 1.1 | S. cerevisiae deletion strains, locus YLR268W, strain sec22, stronger effect = lower value 0.996 | S. cerevisiae deletion strains, locus YLR320W, strain mms22, stronger effect = lower value 1.04 | S. cerevisiae deletion strains, locus YLR330W, strain CHS5, stronger effect = lower value 1.02 | S. cerevisiae deletion strains, locus YLR342W, strain FKS1 (second series), stronger effect = lower value 0.996 | S. cerevisiae deletion strains, locus YLR342W, strain FKS1, stronger effect = lower value 1 | S. cerevisiae deletion strains, locus YLR357W, strain rsc2, stronger effect = lower value 1.02 | S. cerevisiae deletion strains, locus YLR370C, strain arc18, stronger effect = lower value 1.01 | S. cerevisiae deletion strains, locus YLR371W, strain rom2, stronger effect = lower value 0.999 | S. cerevisiae deletion strains, locus YLR384C, strain iki3, stronger effect = lower value 1.01 | S. cerevisiae deletion strains, locus YLR418C, strain cdc73, stronger effect = lower value 0.98 | S. cerevisiae deletion strains, locus YML016C, strain PPZ1, stronger effect = lower value 0.997 | S. cerevisiae deletion strains, locus YML032C, strain rad52, stronger effect = lower value 0.994 | S. cerevisiae deletion strains, locus YML120C, strain ndi1, stronger effect = lower value 1.01 | S. cerevisiae deletion strains, locus YML124C, strain tub3, stronger effect = lower value 1.01 | S. cerevisiae deletion strains, locus YMR058W, strain fet3, stronger effect = lower value 1.01 | S. cerevisiae deletion strains, locus YMR078C, strain ctf18, stronger effect = lower value 1 | S. cerevisiae deletion strains, locus YMR125W, strain sto1, stronger effect = lower value 0.995 | S. cerevisiae deletion strains, locus YMR129W, stronger effect = lower value 1.03 | S. cerevisiae deletion strains, locus YMR205C, strain PFK2, stronger effect = lower value 0.997 | S. cerevisiae deletion strains, locus YMR223W, strain ubp8, stronger effect = lower value 1.01 | S. cerevisiae deletion strains, locus YMR231W, strain pep5, stronger effect = lower value 1.01 | S. cerevisiae deletion strains, locus YMR307W, strain GAS1, stronger effect = lower value 1.02 | S. cerevisiae deletion strains, locus YNL067W, strain RPL9B, stronger effect = lower value 1.01 | S. cerevisiae deletion strains, locus YNL071W, strain lat1, stronger effect = lower value 1.01 | S. cerevisiae deletion strains, locus YNL153C, strain GIM3, stronger effect = lower value 1.01 | S. cerevisiae deletion strains, locus YNL183C, strain NPR1, stronger effect = lower value 0.98 | S. cerevisiae deletion strains, locus YNL209W, strain ssb2, stronger effect = lower value 1.01 | S. cerevisiae deletion strains, locus YNL233W, strain BNI4, stronger effect = lower value 1.01 | S. cerevisiae deletion strains, locus YNL248C, strain rpa49, stronger effect = lower value 1.03 | S. cerevisiae deletion strains, locus YNL250W, strain rad50, stronger effect = lower value 1.02 | S. cerevisiae deletion strains, locus YNL271C, strain bni1, stronger effect = lower value 1.01 | S. cerevisiae deletion strains, locus YNL298W, strain CLA4, stronger effect = lower value 0.994 | S. cerevisiae deletion strains, locus YNL307C, strain MCK1, stronger effect = lower value 1.01 | S. cerevisiae deletion strains, locus YNL322C, strain KRE1 (second series), stronger effect = lower value 1.01 | S. cerevisiae deletion strains, locus YNR049C, strain mso1, stronger effect = lower value 1.01 | S. cerevisiae deletion strains, locus YNR052C, strain pop2, stronger effect = lower value 1.02 | S. cerevisiae deletion strains, locus YOL006C, strain TOP1, stronger effect = lower value 1.08 | S. cerevisiae deletion strains, locus YOL012C, strain htz1 1.61 | S. cerevisiae deletion strains, locus YOL147C, strain pex11, stronger effect = lower value 1 | S. cerevisiae deletion strains, locus YOR001W, strain rrp6, stronger effect = lower value 1.02 | S. cerevisiae deletion strains, locus YOR061W, strain CKA2, stronger effect = lower value 1.01 | S. cerevisiae deletion strains, locus YOR069W, strain VPS5, stronger effect = lower value 1 | S. cerevisiae deletion strains, locus YOR070C, strain gyp1, stronger effect = lower value 1.02 | S. cerevisiae deletion strains, locus YOR080W, strain dia2, stronger effect = lower value 0.999 | S. cerevisiae deletion strains, locus YOR083W, strain WHI5, stronger effect = lower value 0.979 | S. cerevisiae deletion strains, locus YOR106W, strain vam3, stronger effect = lower value 1 | S. cerevisiae deletion strains, locus YOR136W, strain idh2, stronger effect = lower value 0.998 | S. cerevisiae deletion strains, locus YOR144C, strain elg1, stronger effect = lower value 0.989 | S. cerevisiae deletion strains, locus YOR184W, strain ser1, stronger effect = lower value 0.995 | S. cerevisiae deletion strains, locus YOR231W, strain MKK1, stronger effect = lower value 1.03 | S. cerevisiae deletion strains, locus YOR265W, strain rbl2, stronger effect = lower value 1 | S. cerevisiae deletion strains, locus YOR270C, strain vph1, stronger effect = lower value 1.05 | S. cerevisiae deletion strains, locus YOR290C, strain snf2, stronger effect = lower value 0.979 | S. cerevisiae deletion strains, locus YOR316C, strain cot1, stronger effect = lower value 1 | S. cerevisiae deletion strains, locus YPL051W, strain arl3, stronger effect = lower value 0.999 | S. cerevisiae deletion strains, locus YPL055C, strain LGE1, stronger effect = lower value 1.02 | S. cerevisiae deletion strains, locus YPL078C, strain atp4, stronger effect = lower value 0.978 | S. cerevisiae deletion strains, locus YPL106C, strain sse1, stronger effect = lower value 1.01 | S. cerevisiae deletion strains, locus YPL240C, strain hsp82, stronger effect = lower value 0.999 | S. cerevisiae deletion strains, locus YPL241C, strain CIN2, stronger effect = lower value 1 | S. cerevisiae deletion strains, locus YPL256C, strain CLN2, stronger effect = lower value 1.06 | S. cerevisiae deletion strains, locus YPR119W, strain clb2, stronger effect = lower value 0.999 | S. cerevisiae deletion strains, locus YPR141C, strain kar3, stronger effect = lower value 1 | S. cerevisiae deletion strains, locus YPR163C, strain tif3, stronger effect = lower value 1 | S. cerevisiae deletion strains, locus YPR167C, strain met16, stronger effect = lower value 1.02 | S. cerevisiae deletion strains, strain wtn01, stronger effect = lower value 1.01 | S. cerevisiae strains, strain wild type, stronger effect = lower value 1.02
